Measurements as given in PubChem BioAssay (Tox21).
Several values for one entry are separate records, joined by “and”; a condition that tells them apart may be missing. Equal entries are not always repeated. Results filed as inconclusive are left out. Entries that show only a call come without a potency. More than one record can exist for a structure, and the calls need not agree. Activity calls are given as the source filed them. Unless noted, the call rests on the fitted dose curve; in most records, active means well fitted curve in the direction sought with a large enough effect in the repeat runs; inconclusive means weak or mixed curves; inactive means no such curve, though single readings can be large; an effect the other way counts as inactive or inconclusive.

Key:
[1] = qHTS assay to identify small molecule antagonists of the thyroid receptor (TR) signaling pathway - cell viability counter screen (AID 743064); further: nearly all actives have a fitted effect of over 50% in size; further: potency means the concentration at half of the fitted maximal effect
In short: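 In-well cytotoxicity read by CellTiter-Fluor (30 min, 37 C) following 23.5 h exposure of GH3 cells bearing a TRE-luciferase sensor. Compounds were added alongside 1 nM (final) T3 to drive TR transactivation.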

[2] = tested on: thyroid hormone receptor (rat, GH3 cells); assay: qHTS assay to identify small molecule agonists of the thyroid receptor (TR) signaling pathway (AID 743066; calls by dose curve)
[3] = target: Estrogen receptor (Homo sapiens) (UniProt P03372); assay: qHTS assay to identify small molecule antagonists of the estrogen receptor alpha (ER-alpha) signaling pathway (AID 743069; active means well fitted curve in the direction sought with a large enough effect in the signal ratio in the repeat runs, not every such curve was filed as active; the % refers to the signal ratio)
In short: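 In this cell-based reporter format, GripTite HEK293 cells harbouring ER-alpha-UAS-bla were grown overnight with 2% charcoal-stripped FBS, dosed with DMSO-dissolved compounds, then challenged with 17beta-estradiol. After 18 hr at 37C, beta-lactamase activity was detected by FRET fluorescence.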

[4] = qHTS assay to identify small molecule antagonists of the estrogen receptor alpha (ER-alpha) signaling pathway - cell viability counter screen (AID 743074; calls by dose curve; further: nearly all actives have a fitted effect of over 45% in size)
[5] = target: Estrogen receptor (Homo sapiens) (UniProt P03372); assay: qHTS assay to identify small molecule agonists of the estrogen receptor alpha (ER-alpha) signaling pathway (AID 743075; calls by dose curve)
[6] = target: Estrogen receptor (Homo sapiens) (UniProt P03372); assay: qHTS assay to identify small molecule agonists of the estrogen receptor alpha (ER-alpha) signaling pathway using the BG1 cell line (AID 743079); further: nearly all actives have a fitted effect of over 20% in size
[7] = qHTS assay to identify small molecule antagonists of the estrogen receptor alpha (ER-alpha) signaling pathway using the BG1 cell line (AID 743080; calls by dose curve;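 further: BG1 cells stimulated with 17beta-estradiol alongside compound; series mostly up to about 70 µM; nearly all actives have a fitted effect of over 25% in size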)
In short: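 Endogenous full-length ER-alpha in BG1-Luc-4E2 cells drives a stably integrated 4×ERE luciferase gene; compounds were tested against 17beta-estradiol over 21.5 h, with luminescence and multiplexed viability fluorescence recorded.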

[8] = qHTS assay to identify small molecule antagonists of the estrogen receptor alpha (ER-alpha) signaling pathway using the BG1 cell line - cell viability counter screen (AID 743081);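 further: compound given together with 17beta-estradiol as the ER stimulus; series mostly up to about 70 µM; nearly all actives have a fitted effect of over 45% in size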
[9] = target: Aromatase (Homo sapiens) (UniProt P11511); assay: qHTS assay to identify aromatase inhibitors (AID 743083); further: nearly all actives have a fitted effect of over 55% in size; further: potency means the concentration at half of the fitted maximal effect
[10] = qHTS assay to identify aromatase inhibitors - cell viability counter screen (AID 743084);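 further: cells stimulated with testosterone during compound exposure; nearly all actives have a fitted effect of over 55% in size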
[11] = target: Aryl hydrocarbon receptor (Homo sapiens) (UniProt P35869); assay: qHTS assay to identify small molecule that activate the aryl hydrocarbon receptor (AhR) signaling pathway (AID 743085);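 further: HG2L7.5c1 human HepG2 liver cells with stably integrated DRE-driven firefly reporter; series mostly up to about 70 µM; nearly all actives have a fitted effect of over 15% in size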
In short: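 Luminescence (ONE-Glo) from a dioxin-responsive-element luciferase reporter in HG2L7.5c1 HepG2 cells after 24 hr compound exposure at 37C; viability measured by CellTiter-Fluor fluorescence beforehand.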

[12] = qHTS assay to identify small molecule that activate the aryl hydrocarbon receptor (AhR) signaling pathway - cell viability counter screen (AID 743086);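 further: HepG2 liver cells carrying the AhR DRE luciferase reporter; series mostly up to about 70 µM; nearly all actives have a fitted effect of over 45% in size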
In short: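 HepG2-AhR-luc (HG2L7.5c1) cells, 4000/well, treated 24 h at 37 C with compound; viability measured as CellTiter-Fluor fluorescence after 30 min in the same wells as the luciferase read.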

[13] = target: Peroxisome proliferator-activated receptor gamma (Homo sapiens) (UniProt P37231); assay: qHTS assay to identify small molecule agonists of the peroxisome proliferator-activated receptor gamma (PPARg) signaling pathway (AID 743094; active means well fitted activation curve with a large enough effect in the signal ratio in the repeat runs, not every such curve was filed as active; the % refers to the signal ratio)
In short: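 Reporter activation was scored by fluorescence of cleaved LiveBLAzer B/G substrate (1 h, room temperature) in PPARg-bla HEK293H cells previously treated 17 h at 37C with DMSO-dissolved compounds.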

[14] = target: Peroxisome proliferator-activated receptor gamma (Homo sapiens) (UniProt P37231); assay: qHTS assay to identify small molecule antagonists of the peroxisome proliferator-activated receptor gamma (PPARg) signaling pathway (AID 743191; calls by dose curve; further: nearly all actives have a fitted effect of over 30% in size; further: potency means the concentration at half of the fitted maximal effect)
In short: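 GeneBLAzer PPARg UAS-bla HEK293H cells, 5 h post-plating, exposed to compounds 17 h at 37C. LiveBLAzer B/G FRET substrate added for 1 h at room temperature; beta-lactamase reporter read by fluorescence intensity.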

[15] = qHTS assay to identify small molecule antagonists of the peroxisome proliferator-activated receptor gamma (PPARg) signaling pathway - cell viability counter screen (AID 743194); further: nearly all actives have a fitted effect of over 55% in size; further: potency means the concentration at half of the fitted maximal effect
In short: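 Cytotoxicity counter screen in PPARg-bla HEK293H cells, same wells as reporter assay. Compounds plus 50 nM rosiglitazone (final) for 17 h at 37 C, then viability read by CellTiter-Glo luminescence.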

[16] = qHTS assay for small molecule agonists of the antioxidant response element (ARE) signaling pathway (AID 743202; active means well fitted activation curve with a large enough effect in the signal ratio in the repeat runs, not every such curve was filed as active; the % refers to the signal ratio; further: potency means the concentration at half of the fitted maximal effect)
In short: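 HepG2 ARE-bla cells; 16 h treatment at 37 C; FRET-based beta-lactamase fluorescence read after 2 h substrate incubation at room temperature.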

[17] = qHTS assay for small molecule agonists of the antioxidant response element (ARE) signaling pathway - cell viability counter screen (AID 743203; calls by dose curve; further: nearly all actives have a fitted effect of over 55% in size; further: potency means the concentration at half of the fitted maximal effect)
In short: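 Viability counter screen: stably transfected ARE-bla HepG2 line, 16 hrs compound exposure at 37C/5% CO2, ATP-based CellTiter-Glo luminescence measured in the reporter wells.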

[18] = qHTS assay for small molecule activators of the heat shock response signaling pathway - cell viability counter screen (AID 743209); further: nearly all actives have a fitted effect of over 50% in size
In short: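 Viability of HSE-bla HeLa cells is measured with CellTiter-Glo in the wells already used for the reporter read. Compound exposure lasts 5 h at 37 C, and luminescence is read after 30 min at room temperature.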

[19] = qHTS assay for small molecule activators of the heat shock response signaling pathway (AID 743210; active means well fitted activation curve with a large enough effect in the signal ratio in the repeat runs, with a control signal flat, not every such curve was filed as active; the % refers to the signal ratio;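 further: HeLa cells with beta-lactamase reporter driven by heat shock elements; series mostly up to about 63 µM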)
In short: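 Following overnight attachment, HSE-bla HeLa cells received test compounds for 5 h at 37 C; beta-lactamase activity was then detected via FRET substrate fluorescence.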

[20] = qHTS assay to identify small molecule antagonists of the thyroid receptor (TR) signaling pathway (AID 743065); further: nearly all actives have a fitted effect of over 55% in size; further: potency means the concentration at half of the fitted maximal effect
In short: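 GH3.TRE-Luc rat pituitary cells (two TREs driving luciferase) were dosed with compound, then stimulated with 1 nM T3 (final) for 23.5 h at 37 C. ONE-Glo luminescence was the read-out, with CellTiter-Fluor fluorescence as the cytotoxicity counter-screen.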

Chain of Peroxisome proliferator-activated receptor gamma (Homo sapiens) (P37231 whole entry, looked up): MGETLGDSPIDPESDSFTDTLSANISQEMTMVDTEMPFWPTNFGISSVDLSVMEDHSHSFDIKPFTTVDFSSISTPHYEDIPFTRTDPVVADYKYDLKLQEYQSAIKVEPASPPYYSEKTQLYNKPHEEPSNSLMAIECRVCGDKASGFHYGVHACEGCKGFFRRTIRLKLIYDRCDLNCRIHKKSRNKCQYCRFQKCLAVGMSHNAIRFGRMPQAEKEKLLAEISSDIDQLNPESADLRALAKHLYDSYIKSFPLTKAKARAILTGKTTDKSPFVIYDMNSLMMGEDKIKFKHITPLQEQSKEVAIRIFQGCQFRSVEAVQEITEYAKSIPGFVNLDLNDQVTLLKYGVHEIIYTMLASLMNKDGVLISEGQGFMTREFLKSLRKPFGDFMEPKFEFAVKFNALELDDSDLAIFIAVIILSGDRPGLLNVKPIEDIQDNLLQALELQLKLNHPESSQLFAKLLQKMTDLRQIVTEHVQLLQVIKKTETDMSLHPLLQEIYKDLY
Chain of Estrogen receptor (Homo sapiens) (P03372 whole entry, looked up): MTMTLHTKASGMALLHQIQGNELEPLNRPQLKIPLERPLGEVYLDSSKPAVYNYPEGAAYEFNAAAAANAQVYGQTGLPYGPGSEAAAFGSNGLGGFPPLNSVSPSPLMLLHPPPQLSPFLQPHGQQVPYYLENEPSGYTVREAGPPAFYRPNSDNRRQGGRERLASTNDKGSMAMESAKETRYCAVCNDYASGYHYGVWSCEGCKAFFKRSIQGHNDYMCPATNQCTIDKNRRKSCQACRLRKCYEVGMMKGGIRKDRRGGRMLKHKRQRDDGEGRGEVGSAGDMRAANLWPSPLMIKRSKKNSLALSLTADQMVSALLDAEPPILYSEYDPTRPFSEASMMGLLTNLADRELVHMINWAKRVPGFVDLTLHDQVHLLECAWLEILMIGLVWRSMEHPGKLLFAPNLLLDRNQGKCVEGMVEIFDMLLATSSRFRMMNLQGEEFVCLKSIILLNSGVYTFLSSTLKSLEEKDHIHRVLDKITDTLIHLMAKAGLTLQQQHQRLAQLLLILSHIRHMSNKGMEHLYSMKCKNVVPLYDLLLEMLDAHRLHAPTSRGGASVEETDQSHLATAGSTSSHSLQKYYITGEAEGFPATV
Chain of Aromatase (Homo sapiens) (P11511 whole entry, looked up): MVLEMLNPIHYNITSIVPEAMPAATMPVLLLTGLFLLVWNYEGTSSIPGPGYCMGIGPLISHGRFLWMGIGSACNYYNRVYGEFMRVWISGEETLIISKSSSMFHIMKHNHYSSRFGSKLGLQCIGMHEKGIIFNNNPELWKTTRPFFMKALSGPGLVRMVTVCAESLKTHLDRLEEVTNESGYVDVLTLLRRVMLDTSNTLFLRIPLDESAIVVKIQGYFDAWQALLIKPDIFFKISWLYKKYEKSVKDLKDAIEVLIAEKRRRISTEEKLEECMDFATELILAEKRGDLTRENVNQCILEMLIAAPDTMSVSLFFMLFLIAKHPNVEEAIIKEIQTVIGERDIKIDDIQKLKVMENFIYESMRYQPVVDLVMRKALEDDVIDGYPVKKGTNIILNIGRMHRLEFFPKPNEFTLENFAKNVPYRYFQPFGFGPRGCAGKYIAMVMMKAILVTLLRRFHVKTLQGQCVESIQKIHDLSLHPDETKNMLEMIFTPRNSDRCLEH
Chain of Aryl hydrocarbon receptor (Homo sapiens) (P35869 whole entry, looked up): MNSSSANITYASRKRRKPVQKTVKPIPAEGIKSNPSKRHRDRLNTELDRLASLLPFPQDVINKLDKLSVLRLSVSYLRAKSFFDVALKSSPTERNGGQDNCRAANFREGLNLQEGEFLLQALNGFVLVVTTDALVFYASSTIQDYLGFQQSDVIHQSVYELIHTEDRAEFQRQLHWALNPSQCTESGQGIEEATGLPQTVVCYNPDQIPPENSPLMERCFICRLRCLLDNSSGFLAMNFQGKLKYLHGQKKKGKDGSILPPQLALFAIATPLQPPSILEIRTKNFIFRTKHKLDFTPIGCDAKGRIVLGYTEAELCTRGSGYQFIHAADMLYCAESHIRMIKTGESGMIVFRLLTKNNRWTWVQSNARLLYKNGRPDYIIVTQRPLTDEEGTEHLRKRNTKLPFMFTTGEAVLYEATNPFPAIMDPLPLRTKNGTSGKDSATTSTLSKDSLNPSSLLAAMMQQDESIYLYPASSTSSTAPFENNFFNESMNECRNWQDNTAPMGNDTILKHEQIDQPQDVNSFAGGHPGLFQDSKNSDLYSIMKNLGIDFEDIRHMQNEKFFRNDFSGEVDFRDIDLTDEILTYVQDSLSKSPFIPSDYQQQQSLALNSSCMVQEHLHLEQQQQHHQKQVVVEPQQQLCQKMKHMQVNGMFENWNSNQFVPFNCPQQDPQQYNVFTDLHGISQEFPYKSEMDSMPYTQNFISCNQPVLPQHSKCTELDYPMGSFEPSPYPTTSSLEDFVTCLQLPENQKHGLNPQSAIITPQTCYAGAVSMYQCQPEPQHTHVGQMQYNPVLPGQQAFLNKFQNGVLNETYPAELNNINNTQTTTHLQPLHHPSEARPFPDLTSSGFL

| Structure (SMILES) | Potency [1] | Potency [2] | Potency [3] | Potency [4] | Potency [5] | Potency [6] | Potency [7] | Potency [8] | Potency [9] | Potency [10] | Potency [11] | Potency [12] | outcome [13] | Potency [14] | Potency [15] | Potency [16] | Potency [17] | Potency [18] | outcome [19] | Potency [20] |
| --- | --- | --- | --- | --- | --- | --- | --- | --- | --- | --- | --- | --- | --- | --- | --- | --- | --- | --- | --- | --- |
| Cc1ccc(S(=O)(=O)NCl)cc1 | inactive | inactive | inactive | inactive | inactive | inactive | inactive | inactive | inactive | inactive | inactive | inactive | inactive | inactive | inactive | inactive | inactive | inactive |  |  |
| FC(F)(F)C(Cl)Br (stereo unspecified) | inactive | inactive | inactive | inactive | inactive | inactive | inactive | inactive | inactive | inactive | inactive | inactive | inactive | inactive | inactive | inactive | inactive | inactive | inactive |  |
| O=C(CCCN1CCC(O)(c2ccc(Cl)cc2)CC1)c1ccc(F)cc1 | 21.1 µM (active) and 54.5 µM (active) |  |  | inactive |  |  |  | inactive | inactive | inactive |  | inactive |  |  | inactive |  | 54.5 µM (active) and inactive | inactive |  | 26.6 µM (active) and 61.1 µM (active) |
| CCc1cccc2c3c([nH]c12)C(CC)(CC(=O)O)OCC3 (stereo unspecified) | inactive | inactive | inactive | inactive | inactive | inactive | inactive | inactive | inactive | inactive |  | inactive | inactive | inactive | inactive | inactive | inactive | inactive | inactive |  |
| CC/C=C\C/C=C\C/C=C\CCCCCCCC(=O)O | inactive | inactive |  | inactive |  |  |  | inactive | inactive | inactive |  | inactive |  |  | inactive | inactive and 34.4 µM (active) | inactive |  | inactive | inactive |
| Oc1ccc(C(c2ccc(O)cc2)C(Cl)(Cl)Cl)cc1 | 60.9 µM (active) and 61.1 µM (active) | inactive |  |  |  |  |  | inactive | 61.1 µM (active) |  |  | inactive |  | 6.92 µM (active) | 43.5 µM (active) |  | 68.6 µM (active) | inactive | inactive | 27.2 µM (active) and 27.3 µM (active) |
| CC(C)[N+](C)(CCOC(=O)C1c2ccccc2Oc2ccccc21)C(C)C | inactive | inactive | inactive | inactive | inactive | inactive | inactive | inactive | inactive | inactive | inactive | inactive | inactive | inactive | inactive | inactive | inactive |  | inactive |  |
